# Measured values as given in PubChem BioAssay (NCI).
# “And” between values parts separate entries of the source, which are not always exact repeats. Equal values may be shown once. This is part of a sample that, as a whole, favours compounds with a hit. Of some 83,000 tested, about 20% had one in any assay.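 Step 1: grow cells in 96-well plates. Step 2: add test compound at a single concentration. Step 3: incubate 48 h. Step 4: record percent growth.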 The source made the active and inactive calls. The calls were made as follows: active = growth percent below 10; inactive = the rest.
# System: MDA-MB-468 breast
# Experiment: NCI-60 one-dose screen, 48 h (100 = growth as untreated, 0 = no growth, -100 = all killed)
# Details: 10 µM unless noted
row,Compound,growth
1,C=C1CCC2C3(C)COC(c4ccccc4Br)OC3CCC2(C)C1C/C=C1/C(=O)OCC1OC(C)=O (stereo not given),-34.3% (active)
2,CC(C)(C)CC(C)(C)n1nnnc1C(Nc1ccccc1)c1cc2cccc3ccc4cccc1c4c32 (stereo not given),86.5% (inactive)
3,NC(=S)N/N=C/c1ccc(OC(=O)COc2ccc(Cl)cc2)cn1,24.6% (inactive)
4,COc1cc(C2CC(c3ccc4c(c3)OCO4)=NN2C(C)=O)cc(OC)c1OC (stereo not given),-26.8% (active)
5,Oc1ccc(Cc2ccccc2Cl)c(O)c1,98.4% (inactive)
6,Cc1cc(O)c(C(C)C)cc1N,8.67% (active) and -40.1% (active)
7,Cc1ccccc1OC(=O)c1cccc(Cl)c1,107% (inactive)
8,COc1ccc2c(c1)c(-c1nc(-c3c[nH]c4ncccc34)cs1)cn2CCN,1.91% (active)
9,O=C1/C(=C/c2ccccc2F)CN(C(=O)C(Cl)Cl)C/C1=C\c1ccccc1F,-32.4% (active)
10,O=C(c1ccc(C(F)(F)F)c(Cl)c1)N(Cc1ccc(Cl)cc1)c1ccc(-c2cc(C(F)(F)F)[nH]n2)c(O)c1,-11.5% (active)
11,O=[N+]([O-])c1ccc(S(=O)(=O)OCCCCOS(=O)(=O)c2ccc([N+](=O)[O-])cc2)cc1,92.2% (inactive)
12,CCCCC1CCCC12NC(=O)NC2=O (stereo not given),112% (inactive)
13,Cc1cc(NCCCCNc2ccnc3cc(Cl)ccc23)nc(Nc2ccc(C(=O)N3CCCC3)cc2)n1,-26.6% (active)
14,COc1ccc(/C=C(/c2ccccc2)[N+](=O)[O-])c(OC)c1,-56.5% (active)
15,COc1cc(C2C3=C(COC3=O)N(CCO)c3cc4c(cc32)CCC4)cc(OC)c1OC (stereo not given),0.574% (active)
16,Cc1ccc2c(c1)nc(C)n2-c1ncnc2c1CC(C)c1cc(O)ccc1N2C (stereo not given),10% (inactive)
17,O=C(CC(=O)c1ccccc1F)Nc1ccc([N+](=O)[O-])cc1,90.9% (inactive)
18,NC(=O)c1c(NC(=O)c2ccc(C(F)(F)F)cc2)sc2c1CCC(=O)C2,-30.7% (active)
19,C=C1C(=O)O[C@H]2[C@H]1CC/C(COC(=O)/C=C\C(=O)NCc1ccc(Cn3c(=O)sn(CCCC)c3=O)cc1)=C\CC[C@@]1(C)O[C@@H]21,-70.9% (active)
20,N#Cc1ccc(OC(=O)Nc2c(Cl)cc(Cl)cc2Cl)cc1,97% (inactive)

row,Compound,growth
1,C/C(O)=C(\C=N\C(N)=S)C(=O)Nc1ccccc1,92.8% (inactive)
2,CCOC(=O)c1c(NC(=O)c2ccc(C(F)(F)F)cc2)sc2c(CN3CCN(C)CC3)c(O)ccc12,-80.6% (active)
3,COc1ccncc1C#Cc1cncc(C(=O)Nc2ccc(CN3CCN(C)CC3)c(C(F)(F)F)c2)c1,73.1% (inactive)
4,CCN(CC)S(=O)(=O)c1ccc(-c2nc(C(Cl)Cl)nc3cc(-c4ccc(F)cc4)nn23)cc1,-31.9% (active)
5,Cc1ccc(-c2csc(NC(=O)CCCCl)n2)cc1,93.3% (inactive)
6,CC/C(Cc1ccccc1)=C(/c1ccc(O)cc1)c1ccc(OCCN2CCCC2)cc1,-82.1% (active)
7,CCCCN(CCCC)CCCn1c(=O)c2sc3ncccc3c2n2nnc(-c3ccccc3)c12,109% (inactive)
8,Cc1cccc2ccccc12,103% (inactive)
9,O=C(N/N=C(\CS(=O)(=O)c1ccccc1)c1cc2ccccc2oc1=O)c1ccccc1,117% (inactive)
10,COc1cccc(C(=O)Nc2cccc(NC(=O)c3ccccn3)c2)c1,105% (inactive)
11,NS(=O)(=O)c1ccc(CCn2c(SCC(=O)N/N=C/c3ccccc3O)nc3ccccc3c2=O)cc1,59.1% (inactive)
12,COC(=O)c1[nH]cnc1/N=N/N(C)CCO,87.2% (inactive)
13,CS(=O)CCCCCN=C=S (stereo not given),-11.3% (active)
14,Clc1ccc(-c2nc(-c3c[nH]c4ncccc34)cs2)cc1,80.2% [100 µM] (inactive)
15,COc1cc(/C=N/O)nc(-c2ccccn2)c1,-16.9% (active)
16,C=CCn1ccc(=O)nc1SC,115% (inactive)
17,C/C(=N\O)[C@@H]1CC[C@]2(CO)CC[C@]3(C)[C@H](CC[C@@H]4[C@@]5(C)CCCNC(C)(C)[C@@H]5CC[C@]43C)[C@@H]12,74.6% (inactive)
18,C#CCn1cnc2cnc(Nc3cccc(NC(=O)CCl)c3)nc21,-17.3% [6.25 µM] (active)
19,NS(=O)(=O)c1ccc(-n2nc(-c3ccc(Br)cc3)ccc2=O)cc1,66% [100 µM] (inactive)
20,COc1ccc(-c2ccc3cnc4sc(-c5ccc(OC)cc5)nc4c3n2)cc1,96.5% (inactive)
